Test results reported in the supplement of paper PMC8728848.
About 410 targets per protein were measured; listed, in parts, are those with the strongest signals and a random draw of the rest.

Tests used:
Experiment in all cases: glycan array binding signal (z-score within array); higher = stronger binding
Details in all cases: glycan notation: IUPAC condensed, linker removed
Gal6P(b1-4)GlcNAc = target: Gal6P(b1-4)GlcNAc
Method in brief: (§1)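 Glycan array binding is given as a within-array Z-score, which can be read as non-binding when negative. The arrays, 3228 of them, came from the Consortium for Functional Glycomics database and were retained only where the protein sequence was available. Z-scores were averaged across arrays of the same protein sequence at different concentrations or buffers and across linkers.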

GalNAc(b1-3)GlcNAc = target: GalNAc(b1-3)GlcNAc
Method in brief: as §1

[1] = target: GalNAc(b1-4)GlcNAc(b1-2)Man(a1-3)[GalNAc(b1-4)GlcNAc(b1-2)Man(a1-6)]Man(b1-4)GlcNAc(b1-4)GlcNAc
Method in brief: as §1

GalNAc(b1-6)GalNAc = target: GalNAc(b1-6)GalNAc
Method in brief: as §1

GalNAc3S(b1-4)GlcNAc3S = target: GalNAc3S(b1-4)GlcNAc3S
Method in brief: as §1

GlcA(b1-6)Gal = target: GlcA(b1-6)Gal
Method in brief: as §1

[2] = target: GlcA3S(b1-3)Gal(b1-4)GlcNAc(b1-2)Man
Method in brief: as §1

[3] = target: GlcNAc(a1-4)Gal(b1-4)GlcNAc
Method in brief: as §1

[4] = target: GlcNAc(b1-3)Gal(b1-3)GalNAc
Method in brief: as §1

[5] = target: GlcNAc(b1-3)Gal(b1-4)GlcNAc(b1-2)Man(a1-3)[GlcNAc(b1-3)Gal(b1-4)GlcNAc(b1-2)Man(a1-6)]Man(b1-4)GlcNAc(b1-4)[Fuc(a1-6)]GlcNAc
Method in brief: as §1

[6] = target: GlcNAc(b1-3)Gal(b1-4)GlcNAc(b1-3)Gal(b1-4)GlcNAc(b1-2)[GlcNAc(b1-3)Gal(b1-4)GlcNAc(b1-3)Gal(b1-4)GlcNAc(b1-6)]Man(a1-6)[GlcNAc(b1-3)Gal(b1-4)GlcNAc(b1-3)Gal(b1-4)GlcNAc(b1-2)Man(a1-3)]Man(b1-4)GlcNAc(b1-4)[Fuc(a1-6)]GlcNAc
Method in brief: as §1

[7] = target: GlcNAc(b1-3)Gal(b1-4)GlcNAc(b1-3)Gal(b1-4)GlcNAc(b1-3)Gal(b1-4)GlcNAc(b1-2)Man(a1-3)[GlcNAc(b1-3)Gal(b1-4)GlcNAc(b1-3)Gal(b1-4)GlcNAc(b1-3)Gal(b1-4)GlcNAc(b1-2)Man(a1-6)]Man(b1-4)GlcNAc(b1-4)[Fuc(a1-6)]GlcNAc
Method in brief: as §1

[8] = target: GlcNAc(b1-3)[GlcNAc(b1-4)][GlcNAc(b1-6)]GlcNAc
Method in brief: as §1

[9] = target: GlcNAc(b1-3)[GlcNAc(b1-6)]GalNAc
Method in brief: as §1

Kdn(a2-6)Gal(b1-4)GlcNAc = target: Kdn(a2-6)Gal(b1-4)GlcNAc
Method in brief: as §1

Man(a1-3)[Man(a1-6)]Man = target: Man(a1-3)[Man(a1-6)]Man
Method in brief: as §1

[10] = target: Neu5Ac(a2-3)Gal(b1-3)GalNAc6S
Method in brief: as §1

[11] = target: Neu5Ac(a2-3)Gal(b1-4)GlcNAc(b1-3)Gal(b1-4)GlcNAc(b1-3)Gal(b1-4)GlcNAc(b1-2)Man(a1-3)[Neu5Ac(a2-3)Gal(b1-4)GlcNAc(b1-3)Gal(b1-4)GlcNAc(b1-3)Gal(b1-4)GlcNAc(b1-2)Man(a1-6)]GalNAc
Method in brief: as §1

[12] = target: Neu5Ac(a2-3)Gal(b1-4)GlcNAc(b1-6)[Neu5Ac(a2-3)Gal(b1-3)]GalNAc
Method in brief: as §1

[13] = target: Neu5Ac(a2-3)Gal(b1-4)[Fuc(a1-3)]GlcNAc(b1-6)[Gal(b1-3)]GalNAc
Method in brief: as §1

[14] = target: Neu5Ac(a2-3)[GalNAc(b1-4)]Gal(b1-4)Glc
Method in brief: as §1

[15] = target: Neu5Ac(a2-6)Gal(b1-4)GlcNAc(b1-2)Man(a1-6)[GlcNAc(b1-2)Man(a1-3)]Man(b1-4)GlcNAc(b1-4)GlcNAc
Method in brief: as §1

[16] = target: Neu5Ac(a2-6)Gal(b1-4)GlcNAc(b1-3)Gal(b1-4)GlcNAc(b1-3)Gal(b1-4)GlcNAc(b1-2)Man(a1-3)[Neu5Ac(a2-6)Gal(b1-4)GlcNAc(b1-3)Gal(b1-4)GlcNAc(b1-3)Gal(b1-4)GlcNAc(b1-2)Man(a1-6)]GalNAc
Method in brief: as §1

[17] = target: Neu5Ac(a2-6)Gal(b1-4)GlcNAc(b1-3)Gal(b1-4)GlcNAc(b1-3)GalNAc
Method in brief: as §1

Neu5Ac(a2-6)GalNAc = target: Neu5Ac(a2-6)GalNAc
Method in brief: as §1

[18] = target: Neu5Ac(a2-6)GalNAc(b1-4)GlcNAc6S
Method in brief: as §1

[19] = target: Neu5Ac(a2-8)Neu5Ac(a2-8)Neu5Ac
Method in brief: as §1

[20] = target: Neu5Gc(a2-3)Gal(b1-3)GlcNAc
Method in brief: as §1

[21] = target: Neu5Gc(a2-3)Gal(b1-4)GlcNAc(b1-3)Gal(b1-4)GlcNAc(b1-2)Man(a1-3)[Neu5Gc(a2-3)Gal(b1-4)GlcNAc(b1-3)Gal(b1-4)GlcNAc(b1-2)Man(a1-6)]Man(b1-4)GlcNAc(b1-4)GlcNAc
Method in brief: as §1

B1: AFL5 (Aspergillus fumigatus), Q4WB00 (protein)
chain: MDNFMEMTKKLGHQPELLRLRALDATYDDALEGKLVVAPLDMSEPGKKILDSGTADGTWLRNVRSKQSVPHDYYGSDVEGELFPKDPDGITYFAHSFKDPWPQQYLGFFDLVHIRGSLAGSAPEGPAPVIQNLTTLLKPGGWVQLMEMNAFSPPPNGPAMTDFAKMASEMFTGIGVGDFANNNKSMLEDAGLKNVQEKRVIVNLGKKAKPELHDQSIHGVTGPIVPLTSVARTVKSSFTGEQLDALPARVKEELETEGGQVEMIIAFGQKA
glycan array binding signal (z-score) (Gal6P(b1-4)GlcNAc): -0.398 | glycan array binding signal (z-score) (GalNAc(b1-3)GlcNAc): -0.465 | glycan array binding signal (z-score) [1]: 0.619 | glycan array binding signal (z-score) (GalNAc(b1-6)GalNAc): -0.013 | glycan array binding signal (z-score) (GalNAc3S(b1-4)GlcNAc3S): -0.187 | glycan array binding signal (z-score) (GlcA(b1-6)Gal): -0.217 | glycan array binding signal (z-score) [2]: 0.082 | glycan array binding signal (z-score) [3]: -0.335 | glycan array binding signal (z-score) [4]: 0.205 | glycan array binding signal (z-score) [5]: 0.456 | glycan array binding signal (z-score) [6]: 1.94 | glycan array binding signal (z-score) [7]: 1.47 | glycan array binding signal (z-score) [8]: -0.493 | glycan array binding signal (z-score) [9]: -0.216 | glycan array binding signal (z-score) (Kdn(a2-6)Gal(b1-4)GlcNAc): 0.092 | glycan array binding signal (z-score) (Man(a1-3)[Man(a1-6)]Man): 0.203 | glycan array binding signal (z-score) [10]: -0.456 | glycan array binding signal (z-score) [11]: 2.14 | glycan array binding signal (z-score) [12]: -0.74 | glycan array binding signal (z-score) [13]: 0.716 | glycan array binding signal (z-score) [14]: -0.53 | glycan array binding signal (z-score) [15]: -0.146 | glycan array binding signal (z-score) [16]: 2.17 | glycan array binding signal (z-score) [17]: -0.298 | glycan array binding signal (z-score) (Neu5Ac(a2-6)GalNAc): -0.731 | glycan array binding signal (z-score) [18]: 0.024 | glycan array binding signal (z-score) [19]: 0.079 | glycan array binding signal (z-score) [20]: -0.526 | glycan array binding signal (z-score) [21]: 0.635
